Results on 45 compounds are retold here after the antibiotic and cytotoxicity screens of Wong et al. (2023).

Screen size: about 39,000 compounds; about 3,300 (8.5%) were called active. This excerpt belongs to a sample that is enriched for actives.

For the test, the system named is HepG2. Briefly: cytotoxicity call (relative viability < 0.9). The conditions noted are these: 10 µM.
With `Cc1noc(C)c1S(=O)(=O)Nc1cccc2c1O[C@H](CN(C)Cc1ccncc1)[C@H](C)CN([C@@H](C)CO)C2=O`, the cytotoxicity call is “inactive”.

On to `C[C@H]1CCCCO[C@H](CN(C)Cc2ccc3c(c2)OCO3)[C@@H](C)CN([C@@H](C)CO)C(=O)c2cc(NC(=O)Nc3ccccc3)ccc2O1`, for which the cytotoxicity call is “inactive”.

Take `C[C@@H](NC(=O)C[C@@H]1C=C[C@H](NC(=O)CN2CCOCC2)[C@H](CO)O1)c1ccccc1`: the cytotoxicity call was “inactive”.

As to `CCCNC(=O)C[C@@H]1CC[C@@H]2[C@@H](COc3ccc(NC(=O)c4ccc5c(c4)OCO5)cc3C(=O)N2C)O1`, the cytotoxicity call is “inactive”.

Consider `Cc1ccc(S(=O)(=O)N(C)C[C@@H]2Oc3ccc(NC(=O)CCN4CCOCC4)cc3CC(=O)N([C@H](C)CO)C[C@@H]2C)cc1`, for which the cytotoxicity call was “inactive”.

`C[C@@H]1CN([C@@H](C)CO)C(=O)Cc2cc(NC(=O)Cc3cn(C)c4ccccc34)ccc2O[C@@H]1CN(C)Cc1ccc(Oc2ccccc2)cc1`: the cytotoxicity call is “active”.

In the case of `C[C@H]1CCCCO[C@H](CN(C)C)[C@@H](C)CN([C@@H](C)CO)C(=O)c2cc(NC(=O)Nc3ccc(C(F)(F)F)cc3)ccc2O1`, the cytotoxicity call was “inactive”.

Consider `C[C@H]1CN([C@@H](C)CO)C(=O)Cc2cc(NC(=O)CCN3CCOCC3)ccc2O[C@H]1CN(C)S(=O)(=O)c1ccc(Cl)cc1`, for which the cytotoxicity call was “inactive”.

On to `C[C@H]1CN([C@@H](C)CO)C(=O)c2cc(NC(=O)Cn3cnnn3)ccc2O[C@@H]1CN(C)Cc1ccc(C(=O)Nc2ccccc2N)cc1`, for which the cytotoxicity call was “inactive”.

`CN1C(=O)c2cc(NC(=O)Cc3cccs3)ccc2OC[C@H]2O[C@H](CC(=O)NCc3ccc(-c4ccccc4)cc3)CC[C@@H]21`: the cytotoxicity call was “inactive”.

On to `C[C@@H]1CN([C@H](C)CO)C(=O)Cc2cc(NS(=O)(=O)c3cccs3)ccc2O[C@@H]1CN(C)Cc1ccc(Oc2ccccc2)cc1`, for which the cytotoxicity call was “active”.

`NC1(Cc2ccc(Cl)cc2)CCN(c2ncnc3[nH]ccc23)CC1`: the cytotoxicity call was “active”.

In the case of `C[C@H]1COC(=O)[C@@H](Cc2ccc(F)cc2)CCC=CC[C@@H](CC(=O)N[C@@H](CO)Cc2ccccc2)C(=O)N1`, the cytotoxicity call is “inactive”.

`C[C@@H]1CN([C@@H](C)CO)C(=O)Cc2cc(NC(=O)Nc3cccc4ccccc34)ccc2O[C@@H]1CN(C)CC1CCCCC1`: the cytotoxicity call is “active”.

On to `C[C@@H]1CN([C@@H](C)CO)C(=O)c2cc(NC(=O)Nc3cccc4ccccc34)ccc2O[C@@H](C)CCCCO[C@H]1CN(C)CC1CC1`, for which the cytotoxicity call is “inactive”.

Regarding `Cc1noc(C)c1S(=O)(=O)Nc1ccc2c(c1)CC(=O)N([C@@H](C)CO)C[C@@H](C)[C@H](CN(C)S(=O)(=O)c1cccs1)O2`, the cytotoxicity call was “inactive”.

Take `COc1ccc(S(=O)(=O)Nc2cccc3c2O[C@H](CN(C)S(=O)(=O)c2ccccc2)[C@H](C)CN([C@@H](C)CO)C3=O)cc1`: the cytotoxicity call is “inactive”.

As to `C[C@@H]1CN([C@@H](C)CO)S(=O)(=O)c2ccc(C3=CCCC3)cc2O[C@@H]1CN(C)C(=O)c1cnccn1`, the cytotoxicity call is “inactive”.

On to `COCCNC(=O)C[C@H]1C[C@@H]2c3cc(NC(=O)Nc4ccc(C(F)(F)F)cc4)ccc3O[C@@H]2[C@H](CO)O1`, for which the cytotoxicity call is “inactive”.

Regarding `C=CCOC(=O)[C@H]1[C@@H]2C(=O)O[C@@H](c3ccccc3)[C@@H](c3ccccc3)N2[C@@H](c2ccc(OCCOC(=O)[C@H]3C[C@H]4C(=O)N[C@@H](CC(C)C)C(=O)N4[C@H]3c3ccc(O)cc3)cc2)[C@]12C(=O)Nc1ccc(I)cc12`, the cytotoxicity call was “inactive”.

As to `O=C(C[C@@H]1CC[C@@H](NC(=O)Cc2ccccn2)[C@@H](CO)O1)NCCCN1CCOCC1`, the cytotoxicity call is “inactive”.

For `COc1ccccc1S(=O)(=O)N(C)C[C@H]1Oc2cc(C#CCC(C)C)ccc2S(=O)(=O)N([C@@H](C)CO)C[C@@H]1C`, the cytotoxicity call was “inactive”.

In the case of `CC(=O)Nc1ccc(C(=O)NN)cc1`, the cytotoxicity call is “inactive”.

In the case of `C[C@@H]1CCCCO[C@@H](CN(C)C(=O)Nc2ccc(C(F)(F)F)cc2)[C@H](C)CN([C@H](C)CO)C(=O)c2cc(NS(=O)(=O)c3ccc(Cl)cc3)ccc2O1`, the cytotoxicity call was “inactive”.

Turning to `C[C@@H]1CN([C@H](C)CO)C(=O)c2cccc(NC(=O)c3nc4ccccc4s3)c2O[C@H]1CN(C)C(=O)Nc1ccc(C(F)(F)F)cc1`, the cytotoxicity call was “inactive”.

Take `C[C@@H]1CCCCO[C@H](CN(C)S(=O)(=O)c2cccs2)[C@H](C)CN([C@@H](C)CO)C(=O)c2cc(NS(=O)(=O)c3ccc(Cl)cc3)ccc2O1`: the cytotoxicity call is “active”.

Consider `Cc1ccc(S[C@]2(C(=O)NC3CC3)CC(=O)N(Cc3cc(C(F)(F)F)cc(C(F)(F)F)c3)[C@@H]2c2ccc(CO)cc2)cc1`, for which the cytotoxicity call was “inactive”.

For the compound `C[C@H](CO)N1C[C@H](C)[C@@H](CN(C)S(=O)(=O)c2ccc(F)cc2)Oc2cc(C#Cc3ccncc3)ccc2S1(=O)=O`, the cytotoxicity call was “inactive”.

Regarding `CCC(=O)NCCC1CCc2ccc3c(c21)CCO3` (centres undefined), the cytotoxicity call is “active”.

Regarding `COc1ccc(NC(=O)N2C[C@@H](O)COC[C@H]3O[C@@H](CC(=O)NCc4ccccc4OC)CC[C@@H]32)cc1`, the cytotoxicity call is “inactive”.

For the compound `C[C@@H]1CN([C@@H](C)CO)C(=O)c2cc(NS(=O)(=O)c3ccc(Cl)cc3)ccc2O[C@@H](C)CCCCO[C@@H]1CN(C)Cc1ccccc1`, the cytotoxicity call is “active”.

With `CCOc1ccn(-c2ccc(F)cc2)c(=O)c1C(=O)Nc1ccc(Oc2ccnc(N)c2Cl)c(F)c1`, the cytotoxicity call was “inactive”.

On to `COc1ccc(NC(=O)N(C)C[C@@H]2Oc3ccc(NC(=O)CCCCCC(=O)Nc4ccccc4N)cc3CC(=O)N([C@@H](C)CO)C[C@@H]2C)cc1`, for which the cytotoxicity call is “inactive”.

Turning to `COc1ccc(NC(=O)Nc2ccc3c(c2)C(=O)N([C@H](C)CO)C[C@@H](C)[C@@H](CN(C)Cc2ccc4c(c2)OCO4)OCCCC[C@@H](C)O3)cc1`, the cytotoxicity call is “active”.

As for `C[C@@H]1CN([C@H](C)CO)C(=O)c2cc(NS(=O)(=O)c3ccc(F)cc3)ccc2O[C@@H]1CN(C)Cc1ccc(Cl)c(Cl)c1`, the cytotoxicity call is “inactive”.

For the compound `CCCNC(=O)N1C[C@@H](O)COC[C@H]2O[C@@H](CC(=O)N3CCOCC3)CC[C@@H]21`, the cytotoxicity call was “inactive”.

With `O=C(C[C@@H]1CC[C@@H]2[C@H](COC[C@H](O)CN2C(=O)Nc2ccc(Cl)c(Cl)c2)O1)NCc1ccc(Cl)c(Cl)c1`, the cytotoxicity call was “inactive”.

On to `C[C@@H]1CN([C@@H](C)CO)C(=O)c2cc(NC(=O)C3CC3)ccc2O[C@H]1CN(C)Cc1ccc(Oc2ccccc2)cc1`, for which the cytotoxicity call is “inactive”.

In the case of `C[C@@H]1CCCCO[C@@H](CN(C)S(C)(=O)=O)[C@H](C)CN([C@H](C)CO)C(=O)c2cc(NS(=O)(=O)c3cn(C)cn3)ccc2O1`, the cytotoxicity call was “inactive”.

As for `C[C@H]1CCCCO[C@@H](CN(C)C(=O)NC2CCCCC2)[C@@H](C)CN([C@@H](C)CO)C(=O)c2cc(NC(=O)Nc3ccc(F)cc3)ccc2O1`, the cytotoxicity call was “active”.

With `C/C=C(\C(C)=N\O)c1ccccc1`, the cytotoxicity call was “inactive”.

Regarding `C[C@@H]1CN([C@@H](C)CO)C(=O)CCCn2nncc2CO[C@H]1CN(C)C(=O)Nc1ccc2c(c1)OCO2`, the cytotoxicity call was “inactive”.

With `COc1ccc(S(=O)(=O)Nc2ccc3c(c2)C(=O)N([C@@H](C)CO)C[C@H](C)[C@H](CN(C)Cc2ccc(C(F)(F)F)cc2)OCCCC[C@H](C)O3)cc1`, the cytotoxicity call was “active”.

Consider `COc1ccc(-n2c(N)cc(=O)[nH]c2=O)cc1`, for which the cytotoxicity call is “inactive”.

On to `CCCNC(=O)N(C)C[C@@H]1Oc2ncc(-c3ccc(C(=O)N(C)C)cc3)cc2C(=O)N([C@H](C)CO)C[C@H]1C`, for which the cytotoxicity call was “inactive”.
